Test results taken from PubChem BioAssay AID2314 (National Center for Advancing Translational Sciences (NCATS), 2010).
In all, about 300,000 compounds went through this assay and about 37,000 (12%) were called active. Cut-off read from the data, not from the text of the source: active = max response mostly above about 13% (no sharp cut-off); inactive = mostly below about 14%. The full list was thinned out, with actives kept by preference.

Assay: Cycloheximide Counterscreen for Small Molecule Inhibitors of Shiga Toxin; note: read at 38.3 µM for the half of the compounds with a filed dose; 0% is about no effect
Settings: cell reporter, cycloheximide protein synthesis inhibition counterscreen; stronger effect = higher value

SMILES	max response
COC(=O)c1ccc2ccccc2c1OC1OC(CO)C(O)C(O)C1NC(C)=O (stereo not drawn)	0.801% (inactive)
Cc1ccc(S(=O)(=O)NCCCn2ccnc2)cc1C(=O)NC(C)C	-2.94% (inactive)
COc1ccc(-n2cc(CN(C)Cc3n[nH]c(=O)[nH]3)c(-c3cccc(F)c3)n2)cc1	4.9% (inactive)
CCN(CC)Cc1c(C(=O)N/N=C/c2cccc(OCc3ccc(F)cc3)c2)nnn1-c1nonc1N	8.82% (inactive)
O=C(CNC(=O)Cc1ccccc1)N=Nc1c(O)[nH]c2ccc(Br)cc12	-2.22% (inactive)
CCOC(=O)C1=C(C)Nc2nc3ccccc3n2C1c1cccs1 (stereo not drawn)	-3.92% (inactive)
CCOC(=O)c1sc2nc(SC)nc(-c3ccccc3)c2c1N	-2.15% (inactive)
CCOC(=O)c1c(NC(=O)c2ccc(S(=O)(=O)N(C)CC3CCCO3)cc2)sc2c1CC(C)(C)NC2(C)C (stereo not drawn)	-4.44% (inactive)
CCOC(=O)c1nn(-c2cccc(C)c2)cc1C(=O)c1ccccc1	43.2% (active)
COc1ccc(NC(=O)C(CC(C)C)NC(=O)C2CCC(C)CC2)cc1 (stereo not drawn)	6.1% (inactive)
Cc1cc(Cl)c(S(=O)(=O)Nc2ccc3c(c2)OCCO3)cc1OCC(N)=O	40.8% (active)
CCCOc1ccc(C2=CSC3=NCCN23)cc1Cl	1.92% (inactive)
Cc1cccc(C)c1NC(=O)CN1C(=O)C(C)Oc2ccccc21 (stereo not drawn)	1.84% (inactive)
O=C(CSc1ccccc1)Nc1ccc(C(=O)Nc2cccc(O)c2)cc1	32.4% (active)
CCCCN(CCCC)CCNC(=O)CN1C(=O)COc2ccc(S(=O)(=O)N3CCOCC3)cc21	-2.14% (inactive)
CCCOc1cccc(C(=O)NCCCNC(=O)c2cccnc2)c1	-1.77% (inactive)
O=C(Nc1ccc(Br)c2cccnc12)c1ccc(Cn2cc([N+](=O)[O-])cn2)o1	-3.97% (inactive)
COc1ccc(C(=O)n2nc(C)c(Br)c2C)cc1OC	-2.74% (inactive)
C/C(=C\C(=O)c1cccnc1)Nc1ccc(C)c(C)c1	29% (active)
COc1ccc(OC)c(CCNC(=O)c2nn(C)c3c2CS(=O)(=O)c2ccccc2-3)c1	-1.16% (inactive)
CC1CN(C(=S)SCC(=O)c2ccccc2)CC(C)O1 (stereo not drawn)	34.8% (active)

SMILES	max response
COc1cccc(C(=O)c2sc3nc(-c4ccccc4)cc(C(F)(F)F)c3c2N)c1	10.5% (inactive)
CCc1cccc(NC(=O)C2CCCN(S(=O)(=O)c3ccc4[nH]c(=O)ccc4c3)C2)c1 (stereo not drawn)	14.1% (inactive)
O=S(=O)(Nc1cccc(-n2cnnn2)c1)c1cnc(Cl)c(Cl)c1	4.36% (inactive)
COc1cc(C(C(=O)NC2CCCC2)N(C(=O)c2ccco2)c2ccccc2C(C)=O)cc(OC)c1OC (stereo not drawn)	3.6% (inactive)
Cc1cnc(NC(=O)c2ccc(Cl)nc2)s1	43.4% (active)
COc1ccc(/C(N)=N/OC(=O)Cc2ccccc2)cc1	46.9% (active)
COc1cc(N/C=C2\CC(=O)NC(C)=C2C#N)cc(OC)c1OC	-2.39% (inactive)
O=C(C1=C(O)C(=O)N(c2ncccn2)C1c1cccs1)c1ccco1 (stereo not drawn)	0.951% (inactive)
Cc1ccc(C(=O)OC(C)CN2CCOCC2)cc1 (stereo not drawn)	16.8% (inactive)
COc1ccc(Cc2nc(-c3ccccn3)no2)cc1OC	33% (active)
CN(CCNC(=O)c1cc2c(-c3ccccc3F)nn(C)c2s1)C1CCCCC1	-2.34% (inactive)
COc1cc(/C=C2\SC(=O)NC2=O)ccc1OCc1ccc(Cl)nc1	-3.18% (inactive)
NC(=O)Cc1ccc2sc(-c3ccccc3)nc2c1	75.6% (active)
O=C(CN1CCN(C(=O)C2CCCO2)CC1)Nc1c(Cl)cccc1Cl (stereo not drawn)	-1.69% (inactive)
CCCCN1C(=O)/C(=C2/C=CC=CN2C)SC1=S	18.7% (active)
CCOC(=O)C1(Cc2ccccc2C)CCCN(S(C)(=O)=O)C1 (stereo not drawn)	2.45% (inactive)
O=C(NC1CCCC1)C(c1ccc(Cl)cc1)N(C(=O)c1csnn1)C1CC1 (stereo not drawn)	-3.62% (inactive)
Cc1ccc(Cn2c(C)nc3c(c2=O)c2nc4ccccc4nc2n3Cc2ccco2)cc1	15.8% (active)
COc1cccc(NC(=O)c2ccccc2N(Cc2ccccc2)S(C)(=O)=O)c1	1.56% (inactive)
CN(CC(=O)Nc1c(Cl)cccc1Cl)C(=O)CNC(=O)C1CCCCC1	5.73% (inactive)
Cc1nc(-c2ccccc2)sc1C(=O)/C=C/N(C)C	45.3% (active)

SMILES	max response
COc1ccc(C(CNCC(=O)Nc2ccccc2F)N(C)C)cc1 (stereo not drawn)	-2.53% (inactive)
CCCC1=Nc2cc(C(=O)NCc3ccco3)ccc2Sc2ccccc21	12.1% (inactive)
CCC(=O)N1c2ccc(S(=O)(=O)NCc3ccco3)cc2CC1C (stereo not drawn)	19.8% (inactive)
O=C(NCc1ccccc1)C1CCN(C(=O)Cc2ccccc2)CC1	-1.63% (inactive)
NC(=O)c1ccccc1NC(=O)c1ccccc1F	14.9% (inactive)
O=C1OC2(CCCCC2)CC2=C1C1O[C@](c3ccsc3)(Cc3ccccc31)O2	-3.19% (inactive)
COc1ccc(CNC(=O)CCN2C(=O)c3ccccc3C2=O)cc1	-8.4% (inactive)
CCCCC(=O)Nc1ccc2c(c1)OCCO2	36.8% (active)
COc1ccc(CCNC(=O)Cc2ccc(C)cc2)cc1OC	0.685% (inactive)
CN1C(=O)[C@H]2[C@@H](C3CC3)N3C(=O)CN(Cc4ccccc4)C(=O)[C@@]3(C)[C@H]2C1=O	-0.826% (inactive)
O=C(Nc1cccc(-c2cccc(Cl)c2)c1)C1CCN(C2CCC2)CC1	-5.18% (inactive)
C=CCN(CC=C)S(=O)(=O)c1ccc(C(=O)Nc2nc3c(s2)CCc2ccccc2-3)cc1	-6.15% (inactive)
COc1ccc(CNC(=O)/C(C#N)=C/c2cccc(OC)c2OC)cc1	-1.4% (inactive)
COc1cccc(NC(=O)CCNS(=O)(=O)c2ccc3c(c2)oc(=O)n3C)c1	0.768% (inactive)
CCOC(CNC(=O)C1CCN(S(=O)(=O)c2ccc3nc4c(c(C(=O)O)c3c2)CC(C)CC4)CC1)OCC (stereo not drawn)	-3.45% (inactive)
COCCCNC(=O)/C(C#N)=C/c1c(N2CCCCCC2)nc2ccccn2c1=O	5.95% (inactive)
Cc1cc(Oc2ccc(Cl)cc2)nc(SCC(=O)c2ccccc2)n1	0.695% (inactive)
Cc1ccccc1CSc1nnc(-c2ccccn2)n1N	27% (active)
Cc1nn(C)c(Cl)c1CN1CCC(n2nccc2NC(=O)C2CCCC2)CC1	-0.568% (inactive)
COc1cc(/C=N/O)cc(Br)c1OS(=O)(=O)c1ccc(C)cc1	1.45% (inactive)
O=S(=O)(NCC1CN(S(=O)(=O)c2ccc3c(c2)OCCO3)C1)c1c(F)cccc1F	-7.82% (inactive)
